Inconclusive results are not listed. A call without a number means that no potency is given here. A structure can be active in one record and inactive in another. The source made the active and inactive calls. Calls follow the shape of the full dose curve.
Experiments:
[1] = molecular target: Acetylcholinesterase (Homo sapiens) (UniProt P22303); assay: Acetylcholinesterase (AChE) small molecule antagonists: colormetric cell-based qHTS assay (AID 1347395); also: nearly all actives have a fitted effect of over 30% in size; also: potency is read from the fitted curve at half-maximal effect
Procedure, shortened: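 SH-SY5Y cells, plated overnight at 37 C, were exposed to compounds for 30 min at 37 C and 5% CO2. Acetylthiocholine plus DTNB was then added, and thiocholine from endogenous AChE was quantified colorimetrically after 90 min at 37 C.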

[2] = molecular target: Acetylcholinesterase (Homo sapiens) (UniProt P22303); assay: Acetylcholinesterase (AChE) small molecule antagonists: enzyme-based qHTS assay (AID 1347397); conditions: Potency: AChE enzyme activity inhibition; outcome: AChE enzyme activity inhibition; also: nearly all actives have a fitted effect of over 55% in size
Procedure, shortened: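 Compound or DMSO vehicle was pin-transferred onto recombinant human AChE (50 mU/mL as dispensed) and left 30 min at room temperature. Acetylthiocholine with DTNB then started the reaction, read colorimetrically 10 min later.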

[3] = molecular target: Acetylcholinesterase (Homo sapiens) (UniProt P22303); assay: Acetylcholinesterase (AChE) small molecule antagonists: fluorescence cell-based qHTS assay (AID 1347398); conditions: Potency: AChE activity; outcome: AChE activity; also: nearly all actives have a fitted effect of over 50% in size; also: potency is read from the fitted curve at half-maximal effect
Procedure, shortened: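 Using neuroblastoma SH-SY5Y cells as the enzyme source, test chemicals are preincubated 30 min at 37 C; AChE-driven acetylthiocholine cleavage is then quantified by thiocholine-dependent Thiolite Green fluorescence after 40 min at room temperature.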

[4] = molecular target: Acetylcholinesterase (Homo sapiens) (UniProt P22303); assay: Acetylcholinesterase (AChE) small molecule antagonists: enzyme-based qHTS assay with human liver microsomes (AID 1347399); conditions: Potency: qHTS inhibition; outcome: qHTS inhibition; also: nearly all actives have a fitted effect of over 60% in size
Procedure, shortened: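 Recombinant human AChE (50 mU/mL in the enzyme mix) and human liver microsomes (0.25 mg/mL final) were preincubated with compound and NADPH (0.25 mg/mL final) for 30 min at 37 C. Acetylthiocholine/DTNB was then added; thiocholine was read colorimetrically after 10 min at room temperature.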

Acetylcholinesterase (Homo sapiens), sequence (P22303 whole entry, looked up): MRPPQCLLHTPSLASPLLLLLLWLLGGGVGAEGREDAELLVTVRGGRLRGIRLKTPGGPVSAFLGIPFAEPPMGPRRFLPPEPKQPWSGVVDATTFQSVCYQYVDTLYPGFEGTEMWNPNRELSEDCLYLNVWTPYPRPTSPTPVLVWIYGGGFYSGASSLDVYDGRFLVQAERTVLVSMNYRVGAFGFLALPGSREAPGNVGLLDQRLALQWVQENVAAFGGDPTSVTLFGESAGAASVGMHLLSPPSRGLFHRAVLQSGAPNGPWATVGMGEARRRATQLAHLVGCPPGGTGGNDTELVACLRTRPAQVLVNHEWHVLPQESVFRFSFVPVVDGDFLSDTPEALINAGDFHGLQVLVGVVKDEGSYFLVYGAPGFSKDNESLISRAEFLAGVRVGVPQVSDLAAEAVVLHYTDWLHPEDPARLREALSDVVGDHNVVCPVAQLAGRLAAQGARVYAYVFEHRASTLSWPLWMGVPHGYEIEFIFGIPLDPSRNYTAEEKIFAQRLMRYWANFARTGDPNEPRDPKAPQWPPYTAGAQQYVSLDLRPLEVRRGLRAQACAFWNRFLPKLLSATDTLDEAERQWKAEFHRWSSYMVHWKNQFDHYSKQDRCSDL

SMILES: Cc1cc(=O)[nH]c(=S)[nH]1
- Potency [1]: inactive
- Potency [2]: inactive
- Potency [3]: inactive
- Potency [4]: inactive

SMILES: CCCCCCCCCCCCCO
- Potency [1]: inactive
- Potency [2]: inactive
- Potency [3]: inactive
- Potency [4]: inactive

SMILES: CO[C@@]1(NC(=O)Cc2cccs2)C(=O)N2C(C(=O)O)=C(COC(N)=O)CS[C@@H]21
- Potency [1]: inactive
- Potency [2]: inactive
- Potency [3]: inactive
- Potency [4]: inactive

SMILES: CC(C)Cc1ccc(CC(=O)O)cc1
- Potency [1]: inactive
- Potency [2]: inactive
- Potency [3]: inactive
- Potency [4]: inactive

SMILES: CC(=O)Oc1c(C)c(C)c2c(c1C)CC[C@@](C)(CCC[C@H](C)CCC[C@H](C)CCCC(C)C)O2
- Potency [1]: inactive
- Potency [2]: inactive
- Potency [3]: inactive
- Potency [4]: inactive

SMILES: CNC[C@H](O)[C@@H](O)[C@H](O)[C@H](O)CO
- Potency [1]: inactive
- Potency [2]: inactive
- Potency [3]: inactive
- Potency [4]: inactive

SMILES: N[C@@H](Cc1cc(I)c(Oc2ccc(O)c(I)c2)c(I)c1)C(=O)O
- Potency [1]: inactive
- Potency [2]: inactive
- Potency [3]: inactive
- Potency [4]: inactive

SMILES: CC(=O)CC(=O)Nc1ccc(S(=O)(=O)O)cc1
- Potency [1]: inactive
- Potency [2]: inactive
- Potency [3]: inactive
- Potency [4]: inactive

SMILES: O=P(O)(OCc1ccccc1)OCc1ccccc1
- Potency [1]: inactive
- Potency [2]: inactive
- Potency [3]: inactive
- Potency [4]: inactive

SMILES: Cc1cccc(NC(=S)N(C)C)c1
- Potency [1]: inactive
- Potency [2]: inactive
- Potency [3]: inactive
- Potency [4]: inactive

SMILES: CC(Cl)C(Cl)Cl (stereo not given)
- Potency [1]: inactive
- Potency [2]: inactive
- Potency [3]: inactive
- Potency [4]: inactive

SMILES: C=C(C)C(=O)OCCOC1CC2CC1C1C=CCC21 (stereo not given)
- Potency [1]: inactive
- Potency [2]: inactive
- Potency [3]: inactive
- Potency [4]: inactive

SMILES: CCCCC(=O)OCC(=O)[C@H]1[C@H](C)C[C@H]2[C@@H]3C[C@H](F)C4=CC(=O)C=C[C@]4(C)[C@@]3(F)[C@@H](O)C[C@@]21C
- Potency [1]: inactive
- Potency [2]: inactive
- Potency [3]: inactive
- Potency [4]: inactive

SMILES: COc1cc(C=O)ccc1O
- Potency [1]: inactive
- Potency [2]: inactive
- Potency [3]: inactive
- Potency [4]: inactive

SMILES: CC(COC(C)(C)C)OCCCO (stereo not given)
- Potency [1]: inactive
- Potency [2]: inactive
- Potency [3]: inactive
- Potency [4]: inactive

SMILES: CCC(Cc1c(I)cc(I)c(N)c1I)C(=O)O (stereo not given)
- Potency [1]: inactive
- Potency [2]: inactive
- Potency [3]: inactive
- Potency [4]: inactive

SMILES: CCCCC(CC)CO (stereo not given)
- Potency [1]: inactive
- Potency [2]: inactive
- Potency [3]: inactive
- Potency [4]: inactive

SMILES: CC1(N)CCC(C(C)(C)N)CC1 (stereo not given)
- Potency [1]: inactive
- Potency [2]: inactive
- Potency [3]: inactive
- Potency [4]: inactive

SMILES: NC(=O)N1c2ccccc2C=Cc2ccccc21
- Potency [1]: 35.4 µM (active) and inactive
- Potency [2]: inactive
- Potency [3]: inactive
- Potency [4]: inactive

SMILES: CN(C)C(=O)Nc1ccc(Cl)c(Cl)c1
- Potency [1]: inactive
- Potency [2]: inactive
- Potency [3]: inactive
- Potency [4]: inactive

SMILES: CCCCCCCC/C=C\CCCCCCCC(N)=O
- Potency [1]: inactive
- Potency [2]: inactive
- Potency [3]: inactive
- Potency [4]: inactive

SMILES: N#Cc1cc(NC(=O)C(=O)O)c(Cl)c(NC(=O)C(=O)O)c1
- Potency [1]: inactive
- Potency [2]: inactive
- Potency [3]: inactive
- Potency [4]: inactive

SMILES: C=C1C(C)(C)[C@@]2(Cl)C(Cl)[C@]1(Cl)C(Cl)(Cl)C2(Cl)Cl (stereo not given in full)
- Potency [1]: inactive
- Potency [2]: inactive
- Potency [3]: inactive
- Potency [4]: inactive

SMILES: C=CC(=O)N1CCOCC1
- Potency [1]: inactive
- Potency [2]: inactive
- Potency [3]: inactive
- Potency [4]: inactive

SMILES: CCCCC/C(=C\c1ccccc1)CO
- Potency [1]: inactive
- Potency [2]: inactive
- Potency [3]: inactive
- Potency [4]: inactive

SMILES: COc1ccc(Cl)cc1C(=O)NCCc1ccc(S(=O)(=O)NC(=O)NC2CCCCC2)cc1
- Potency [1]: inactive
- Potency [2]: inactive
- Potency [3]: inactive
- Potency [4]: inactive

SMILES: CN(C)CCCN
- Potency [1]: inactive
- Potency [2]: inactive
- Potency [3]: inactive
- Potency [4]: inactive

SMILES: [Cl][Dy]([Cl])[Cl]
- Potency [1]: inactive
- Potency [2]: inactive
- Potency [3]: inactive
- Potency [4]: inactive

SMILES: O=C(Nc1ccccc1)c1cc(Cl)ccc1O
- Potency [1]: inactive
- Potency [2]: inactive
- Potency [3]: inactive
- Potency [4]: inactive

SMILES: CCCCCNCCCCC
- Potency [1]: inactive
- Potency [2]: inactive
- Potency [3]: inactive
- Potency [4]: inactive

SMILES: CC/C(C)=N/O
- Potency [1]: inactive
- Potency [2]: inactive
- Potency [3]: inactive
- Potency [4]: inactive

SMILES: Cc1ccc(O)c2ncccc12
- Potency [1]: inactive
- Potency [2]: inactive
- Potency [3]: inactive
- Potency [4]: inactive

SMILES: CCCCNc1c(C(=O)OCC)c(C)nc2c1cnn2CC
- Potency [1]: inactive
- Potency [2]: inactive
- Potency [3]: inactive
- Potency [4]: inactive

SMILES: CCCCC(=O)O
- Potency [1]: inactive
- Potency [2]: inactive
- Potency [3]: inactive
- Potency [4]: inactive

SMILES: CCCCCSCCCCC
- Potency [1]: inactive
- Potency [2]: inactive
- Potency [3]: inactive
- Potency [4]: inactive

SMILES: CCCSSCCC
- Potency [1]: inactive
- Potency [2]: inactive
- Potency [3]: inactive
- Potency [4]: inactive

SMILES: C=CC(C)(C)C
- Potency [1]: inactive
- Potency [2]: inactive
- Potency [3]: inactive
- Potency [4]: inactive

SMILES: CCCC[O][Al]([O]CCCC)[O]CCCC
- Potency [1]: inactive
- Potency [2]: inactive
- Potency [3]: inactive
- Potency [4]: inactive

SMILES: CCOC(=O)COc1ccc(C)cc1
- Potency [1]: inactive
- Potency [2]: inactive
- Potency [3]: inactive
- Potency [4]: inactive

SMILES: O=C(Oc1ccccc1)Oc1ccccc1
- Potency [1]: inactive
- Potency [2]: inactive
- Potency [3]: inactive
- Potency [4]: inactive

SMILES: C[C@@H]1O[C@@H](O[C@@H]2[C@@H](O)[C@H](OCCc3ccc(O)c(O)c3)O[C@H](CO[C@@H]3O[C@H](CO)[C@@H](O)[C@H](O)[C@H]3O)[C@H]2OC(=O)/C=C/c2ccc(O)c(O)c2)[C@H](O)[C@H](O)[C@H]1O
- Potency [1]: inactive
- Potency [2]: inactive
- Potency [3]: inactive
- Potency [4]: inactive

SMILES: OCCCCC(O)CO (stereo not given)
- Potency [1]: inactive
- Potency [2]: inactive
- Potency [3]: inactive
- Potency [4]: inactive

SMILES: Cc1cc(O)cc2c1O[C@](C)(CCC[C@H](C)CCC[C@H](C)CCCC(C)C)CC2
- Potency [1]: inactive
- Potency [2]: inactive
- Potency [3]: inactive
- Potency [4]: inactive

SMILES: OCC1(CO)COCOC1
- Potency [1]: inactive
- Potency [2]: inactive
- Potency [3]: inactive
- Potency [4]: inactive

SMILES: COC1CCC=CO1 (stereo not given)
- Potency [1]: inactive
- Potency [2]: inactive
- Potency [3]: inactive
- Potency [4]: inactive

SMILES: C=C(C)C(=O)OCCC[Si](OC)(OC)OC
- Potency [1]: inactive
- Potency [2]: inactive
- Potency [3]: inactive
- Potency [4]: inactive

SMILES: OC12N=C(c3ccccc3)SC1Cc1cc(Cl)ccc12 (stereo not given)
- Potency [1]: inactive
- Potency [2]: inactive
- Potency [3]: inactive
- Potency [4]: inactive

SMILES: Cc1cccnc1
- Potency [1]: inactive
- Potency [2]: inactive
- Potency [3]: inactive
- Potency [4]: inactive

SMILES: CS(C)(=O)=O
- Potency [1]: inactive
- Potency [2]: inactive
- Potency [3]: inactive
- Potency [4]: inactive

SMILES: CC(C)(C)C1CCC(O)CC1 (stereo not given)
- Potency [1]: inactive
- Potency [2]: inactive
- Potency [3]: inactive
- Potency [4]: inactive

SMILES: CCCCC(CC)COC(=O)C(C#N)=C(c1ccccc1)c1ccccc1 (stereo not given)
- Potency [1]: inactive
- Potency [2]: inactive
- Potency [3]: inactive
- Potency [4]: inactive

SMILES: CCOC(=O)Cc1cccc2ccccc12
- Potency [1]: inactive
- Potency [2]: inactive
- Potency [3]: inactive
- Potency [4]: inactive

SMILES: N[C@@H](Cc1cc(I)c(O)c(I)c1)C(=O)O
- Potency [1]: inactive
- Potency [2]: inactive
- Potency [3]: inactive
- Potency [4]: inactive

SMILES: Cc1cc(C)c(S(=O)(=O)O)cc1N=Nc1cc(S(=O)(=O)O)c2ccccc2c1O
- Potency [1]: inactive
- Potency [2]: inactive
- Potency [3]: inactive
- Potency [4]: inactive

SMILES: CS(=O)(=O)CCNCc1ccc(-c2ccc3ncnc(Nc4ccc(OCc5cccc(F)c5)c(Cl)c4)c3c2)o1
- Potency [1]: inactive
- Potency [2]: inactive
- Potency [3]: inactive
- Potency [4]: inactive

SMILES: CC(O)CC(C)O (stereo not given)
- Potency [1]: inactive
- Potency [2]: inactive
- Potency [3]: inactive
- Potency [4]: inactive

SMILES: CC(=O)O[C@@H]1CC2C3CCc4cc(OC(=O)c5ccccc5)ccc4C3CCC2(C)[C@H]1OC(C)=O (stereo not given in full)
- Potency [1]: inactive
- Potency [2]: inactive
- Potency [3]: inactive
- Potency [4]: inactive

SMILES: CCCCCCCC=O
- Potency [1]: inactive
- Potency [2]: inactive
- Potency [3]: inactive
- Potency [4]: inactive

SMILES: O=C(O)c1cc(C(=O)O)cc(S(=O)(=O)O)c1
- Potency [1]: inactive
- Potency [2]: inactive
- Potency [3]: inactive
- Potency [4]: inactive

SMILES: CC(=O)/C=C/C1=C(C)CCCC1(C)C
- Potency [1]: 35.6 µM (active)
- Potency [2]: inactive
- Potency [3]: 10.2 µM (active)
- Potency [4]: inactive

Source: PubChem BioAssay (Tox21)
